The text below walks through data of PubChem BioAssay.

Structures are written as SMILES. Calls of active or inactive are those of the source. Unless noted, no rule for the calls is given here.

Experiment [1] in a line: compounds binding Alexa647 anti-His antibody – biochemical, small-molecule microarray, 635 nm fluorescence, artefact control for SMM control protein annotation, primary screen (AID 1128).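 Also: score merges feature fluorescence with signal-to-noise for each printed compound spot.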 The settings on record: higher = more signal.
For experiment [2], the system named is Human papillomavirus type 1a E7 protein (residues 1-88). Nature of the experiment: HPV1a E7 small-molecule binders, primary screen, biochemical, small-molecule microarray, residues 1-88, 635 nm (AID 1129). The settings on record: small-molecule microarray binding, fluorescence 635 nm; higher = more signal.
The target of experiment [3] is Focal adhesion kinase 1 (Homo sapiens) (UniProt Q05397). Nature of the experiment: PTK2 protein binding on printed compound slides – biochemical, small-molecule microarray, 635/667 nm fluorescence, BSA, DTT, primary screen (AID 1130).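 Also: composite of spot emission at 667 nm and signal to noise over triplicate slides.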 The following applies: 635 nm fluorescence, higher = more signal.
Focal adhesion kinase 1 (Homo sapiens), sequence (Q05397 whole entry, looked up): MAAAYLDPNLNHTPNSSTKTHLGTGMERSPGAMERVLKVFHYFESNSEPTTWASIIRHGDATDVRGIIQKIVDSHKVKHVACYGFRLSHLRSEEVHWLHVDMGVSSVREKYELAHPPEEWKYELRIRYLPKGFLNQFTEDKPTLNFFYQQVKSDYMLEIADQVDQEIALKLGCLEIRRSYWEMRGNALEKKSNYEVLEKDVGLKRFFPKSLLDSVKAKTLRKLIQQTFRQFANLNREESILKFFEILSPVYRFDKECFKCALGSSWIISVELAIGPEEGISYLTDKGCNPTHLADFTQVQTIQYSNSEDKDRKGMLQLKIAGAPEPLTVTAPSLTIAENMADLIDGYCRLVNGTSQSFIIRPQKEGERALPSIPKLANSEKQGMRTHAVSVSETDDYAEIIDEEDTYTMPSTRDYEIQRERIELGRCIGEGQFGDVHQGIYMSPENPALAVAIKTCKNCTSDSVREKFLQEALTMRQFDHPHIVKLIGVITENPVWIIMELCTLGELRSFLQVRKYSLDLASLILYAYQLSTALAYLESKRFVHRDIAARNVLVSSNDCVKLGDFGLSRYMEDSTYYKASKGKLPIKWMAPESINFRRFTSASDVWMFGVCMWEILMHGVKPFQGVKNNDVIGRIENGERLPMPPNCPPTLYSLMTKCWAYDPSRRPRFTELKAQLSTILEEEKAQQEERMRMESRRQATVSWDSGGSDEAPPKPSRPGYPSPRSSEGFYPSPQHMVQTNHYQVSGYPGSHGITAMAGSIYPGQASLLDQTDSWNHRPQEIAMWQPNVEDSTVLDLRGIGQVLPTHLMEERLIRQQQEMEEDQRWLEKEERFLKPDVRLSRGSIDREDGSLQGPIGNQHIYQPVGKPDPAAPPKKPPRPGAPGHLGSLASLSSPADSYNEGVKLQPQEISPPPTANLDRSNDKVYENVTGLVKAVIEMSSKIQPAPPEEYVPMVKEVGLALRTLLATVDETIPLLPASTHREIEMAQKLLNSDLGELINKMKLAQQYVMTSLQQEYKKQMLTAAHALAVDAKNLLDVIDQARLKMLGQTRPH
The test system of experiment [4] is Fibrinogen (Alexa647-labelled). Nature of the experiment: Alexa647-fibrinogen binding to printed small molecules – biochemical, small-molecule microarray, 635/667 nm fluorescence, artefact control for SMM control-protein annotation, profiling panel (AID 1131).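 Also: z-score merges 667 nm fluorescence with per-spot signal-to-noise over triplicate slides.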 The following applies: fibrinogen-A647 binding fluorescence, higher = more signal.
Experiment [5] has as its target Follistatin (Homo sapiens) (UniProt P19883). Nature of the experiment: FST protein binding to printed compounds – biochemical, small-molecule microarray, 635/667 nm fluorescence, primary screen (AID 1132). The following applies: 635 nm fluorescence, higher = more signal.
Experiment [6] deals with Fibroblast growth factor 2 (Homo sapiens) (UniProt P09038). Nature of the experiment: basic fibroblast growth factor binding to printed compounds – biochemical, small-molecule microarray, 635/667 nm fluorescence, primary screen (AID 1133). The settings on record: FGF2, fluorescence 635/667, higher = more signal.
Fibroblast growth factor 2 (Homo sapiens), sequence (P09038 whole entry, looked up): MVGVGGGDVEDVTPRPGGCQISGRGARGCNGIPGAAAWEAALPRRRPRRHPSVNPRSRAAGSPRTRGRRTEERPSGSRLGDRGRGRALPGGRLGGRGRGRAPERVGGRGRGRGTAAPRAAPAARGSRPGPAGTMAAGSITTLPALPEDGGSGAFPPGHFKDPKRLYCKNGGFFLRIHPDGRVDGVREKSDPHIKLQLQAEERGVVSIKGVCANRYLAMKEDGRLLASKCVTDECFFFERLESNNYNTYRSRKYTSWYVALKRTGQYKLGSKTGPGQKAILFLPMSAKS
Experiment [7] is described as follows: JC-1 mitochondrial potential readout, lung cancer cells – cell-based, A549, JC-1 fluorescence, basal, 24 h, 100 nL, profiling panel (AID 1138).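 Also: A549 lung adenocarcinoma cells under basal conditions with no added stimulus; test concentration not given here.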 The settings on record: higher = more signal.
In experiment [8] the test system is Lefty1. Nature of the experiment: Lefty1 protein binding to printed compounds – biochemical, small-molecule microarray, 635/667 nm fluorescence, primary screen (AID 1139). The following applies: fluorescence 635/667, higher = more signal.
Experiment [9] has as its system wheat germ agglutinin (Triticum aestivum), Alexa647-labelled. Nature of the experiment: Alexa647-WGA lectin binding to printed small molecules – biochemical, small-molecule microarray, 635/667 nm fluorescence, artefact control for SMM control-protein annotation, profiling panel (AID 1140).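 Also: score merges 667 nm feature emission with signal to noise over triplicate slides.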 The settings on record: WGA-A647 binding, 635 nm fluorescence, higher = more signal.

Experiment [10] concerns the target Luciferin 4-monooxygenase (Photinus pyralis) (UniProt P08659). Nature of the experiment: inhibition of purified Photinus pyralis luciferase – biochemical, luminescence, purified enzyme, 2006 set, primary screen (AID 1141).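 Also: cell-free assay with purified firefly luciferase at 100 ng per well in PBS; test concentration not given here.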 The following applies: purified firefly luciferase, SteadyGlo luminescence, 30 min; higher = more signal, called active from +8 up or from −8 down.

Experiment [11] relates to Wnt5a (protein binding on small-molecule microarray). Nature of the experiment: small molecules binding Wnt5a protein – biophysical, small-molecule microarray, 635/667 nm fluorescence, primary screen (AID 1142).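 Also: fluorescence read at 667 nm with signal to noise per printed feature.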 The following applies: 635 nm fluorescence, higher = more signal.
The nature of experiment [12]: ATP-based viability of Huh7 replicon cells – cell-based, CellTiter-Glo luminescence, basal, 48 h, cytotoxicity control for HCV replication inhibitor project, primary screen (AID 1143).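 Also: Huh7 hepatoma cells carrying a hepatitis C replication reporter with no stimulus; test concentration not given here.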 The settings on record: higher = more signal, called active from +8 up or from −8 down.
Experiment [13] can be described thus: Pseudomonas biofilm growth suppression – PAO1 strain, BacTiter-Glo luminescence, LB-PBS, primary screen (AID 1144). The following applies: P. aeruginosa PAO1 biofilm, 12 h, higher = more signal.
Experiment [14] in a line: basal CRE-LacZ reporter activity in PC12 – cell-based, unstimulated, primary screen (AID 1145). The following applies: no forskolin, luminescence, 4.5 h, higher = more signal, called active from +8 up or from −8 down.
The nature of experiment [15]: forskolin-driven CRE-LacZ activity in PC12 – cell-based, CRE-LacZ reporter, forskolin-stimulated, primary screen (AID 1146).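 Also: PC12 cells with 6xCRE LacZ reporter stimulated by forskolin 10 µM; beta-galactosidase reporter signal reflecting CREB driven transcription.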 The following applies: luminescence, 4.5 h, higher = more signal, called active from +8 up or from −8 down.
Experiment [16] addresses Streptavidin (Streptomyces avidinii) (UniProt P22629). Nature of the experiment: compounds binding control protein streptavidin – biophysical, small-molecule microarray, 635/667 nm fluorescence, artefact control for SMM compound annotation, primary screen (AID 1147).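 Also: signal reflects streptavidin binding to arrayed compounds as a control protein.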 The following applies: higher = more signal.
Experiment [17] is described as follows: probe aInhba binding on compound microarray – biochemical, small-molecule microarray, 635/667 nm fluorescence, primary screen (AID 1148).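 Also: score merges 667nm spot fluorescence with signal-to-noise for antibody binding to printed compounds.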 The following applies: higher = more signal.
The target in experiment [18] is Torsin-1A (Homo sapiens) (UniProt O14656). Nature of the experiment: TOR1A wild-type binding on microarray – cell lysate, small-molecule microarray, lysate, 635/667 nm, primary screen (AID 1149). The following applies: COS7 hTOR1A-WT lysate, 635 nm fluorescence, higher = more signal.
Torsin-1A (Homo sapiens), sequence (O14656 whole entry, looked up): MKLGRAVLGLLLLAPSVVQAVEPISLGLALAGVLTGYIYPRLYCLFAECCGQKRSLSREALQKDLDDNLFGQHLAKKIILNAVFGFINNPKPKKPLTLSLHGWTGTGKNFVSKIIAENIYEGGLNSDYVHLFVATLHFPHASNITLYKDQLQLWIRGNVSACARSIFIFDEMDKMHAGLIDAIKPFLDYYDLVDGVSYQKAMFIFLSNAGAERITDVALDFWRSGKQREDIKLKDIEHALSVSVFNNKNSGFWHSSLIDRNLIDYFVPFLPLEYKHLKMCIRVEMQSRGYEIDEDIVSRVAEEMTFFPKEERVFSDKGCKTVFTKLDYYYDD
Experiment [19] shares this target. Nature of the experiment: torsin A mutant lysate binding on microarrays – cell lysate, small-molecule microarray, COS7 lysate, 635/667 nm fluorescence, primary screen (AID 1150).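 Also: score pools 667 nm emission and signal to noise measuring lysate protein binding.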 The settings on record: COS7 hTOR1A mutant lysate, 635 nm fluorescence, higher = more signal.
In experiment [20] the test system is Sonic hedgehog protein (Shh). Nature of the experiment: Sonic hedgehog microarray binding compounds – biochemical, small-molecule microarray, 635/667 nm fluorescence, primary screen (AID 1151).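 Also: Shh protein binding to compounds spotted on small-molecule microarray slides; score combines spot fluorescence intensity with signal-to-noise across triplicate slides.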 The following applies: 635 nm fluorescence, higher = more signal.

Follistatin (Homo sapiens), sequence (P19883 whole entry, looked up): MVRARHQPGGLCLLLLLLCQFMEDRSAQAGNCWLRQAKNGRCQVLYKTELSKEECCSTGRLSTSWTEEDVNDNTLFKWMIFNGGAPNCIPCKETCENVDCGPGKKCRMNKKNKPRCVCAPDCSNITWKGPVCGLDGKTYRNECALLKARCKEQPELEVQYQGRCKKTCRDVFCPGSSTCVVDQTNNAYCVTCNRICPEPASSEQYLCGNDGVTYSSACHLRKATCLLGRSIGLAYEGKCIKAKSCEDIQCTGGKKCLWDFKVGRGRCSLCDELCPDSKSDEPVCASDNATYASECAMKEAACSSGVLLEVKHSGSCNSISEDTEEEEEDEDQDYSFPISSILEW
Streptavidin (Streptomyces avidinii), sequence (P22629 whole entry, looked up): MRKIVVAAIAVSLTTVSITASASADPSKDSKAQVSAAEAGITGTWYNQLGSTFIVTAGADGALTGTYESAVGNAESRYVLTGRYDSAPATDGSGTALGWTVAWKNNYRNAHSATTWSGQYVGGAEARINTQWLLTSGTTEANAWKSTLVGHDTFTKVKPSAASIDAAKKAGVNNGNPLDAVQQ
Luciferin 4-monooxygenase (Photinus pyralis), sequence (P08659 whole entry, looked up): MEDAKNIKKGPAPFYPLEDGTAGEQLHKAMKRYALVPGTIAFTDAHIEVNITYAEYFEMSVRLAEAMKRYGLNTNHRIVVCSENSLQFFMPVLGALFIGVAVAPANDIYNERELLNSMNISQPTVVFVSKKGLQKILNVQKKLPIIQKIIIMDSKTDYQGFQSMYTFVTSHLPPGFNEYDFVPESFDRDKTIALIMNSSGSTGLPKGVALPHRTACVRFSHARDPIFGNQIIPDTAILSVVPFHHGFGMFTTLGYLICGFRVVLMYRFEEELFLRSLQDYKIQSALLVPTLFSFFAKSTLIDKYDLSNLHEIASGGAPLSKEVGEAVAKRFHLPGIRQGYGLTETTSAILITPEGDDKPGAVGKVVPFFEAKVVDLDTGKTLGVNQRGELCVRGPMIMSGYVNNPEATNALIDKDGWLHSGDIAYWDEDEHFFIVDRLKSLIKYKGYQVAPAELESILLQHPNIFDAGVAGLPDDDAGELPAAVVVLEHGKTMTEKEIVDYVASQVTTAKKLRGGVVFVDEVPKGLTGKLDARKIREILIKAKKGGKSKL

On to `C=CCC(OC(C)=O)[C@@H]1[C@@H](N(Cc2cc3ccccc3o2)C(=O)c2ccc(-c3ccccc3)cc2)c2cc(OCCCO)ccc2N1C(=O)c1ccc2ccccc2c1` (stereo not given in full), for which the composite z-score in experiment [1] is 0.0895; in experiment [2] it was 0.0833; in experiment [3], -0.394; in experiment [4] it was 0.394; in experiment [5] it was 0.874; in experiment [6], -0.198. The composite z-score in [8] was 0.795; in [9], 0.196; in experiment [11], -0.0582; in experiment [16], 0.0798; in experiment [17], -0.143; in experiment [18], 0.0664. The results for the composite z-score in [19] and in experiment [20] were -0.0892 and 1.12, respectively. For the same compound, the z-score in [7] is 1.26; in experiment [10], -0.455 (inactive); in experiment [12] it was -0.282 (inactive); in experiment [13] it was 0.2 (inactive); in [14], 1.22 (inactive); in [15] it was 0.655 (inactive).
As for `[N-]=[N+]=NCc1ccccc1[C@H]1OC(c2ccc(OCCCO)cc2)=N[C@@]1(CCS(=O)(=O)c1ccccc1)C(=O)N1CCCCC1`, the composite z-score in [1] was determined as 2.98; in experiment [2], 1.23; in [3], 1.12; in experiment [4] it was 1.02; in experiment [5], 1.1; in experiment [6], 0.227. Moreover, the composite z-score was 0.53 in experiment [8]; 1.44 in [9]; 0.526 in [11]; 1.72 in [16]; 0.211 in experiment [17]; 0.827 in experiment [18]. Further, the composite z-score in [19] came out at 1.28; in experiment [20], 0.155. In addition, the z-score is -1.16 in [7]; -0.844 (inactive) in [10]; -1.56 (inactive) in [12]; -0.705 (inactive) in [13]; 0.0219 (inactive) in [14]; -0.709 (inactive) in experiment [15].
For the compound `C=CCN1Cc2ccccc2[C@H]2OC(c3ccc(OCCCO)cc3)=N[C@@]2(CC=C)C1=O`, the composite z-score in [1] turned out to be 2.47; in experiment [2], 1.23; in [3], 1.12; in [4], 0.59; in [5] it was 1.54; in [6], 1.87. Moreover, the composite z-score is 0.834 in experiment [8]; 0.619 in experiment [9]; 1.07 in experiment [11]; 0.998 in experiment [16]; 0.268 in experiment [17]; 1.08 in experiment [18]. Moreover, the composite z-score in experiment [19] was 0.475; in experiment [20] it was 1.91. Also, the z-score in [7] was 1.33; in experiment [10], -0.107 (inactive); in experiment [12] it was -3.16 (inactive); in [13], -0.746 (inactive); in [14], 0.0594 (inactive); in [15], -1.58 (inactive).
Consider `COC(=O)c1cn(C[C@@H](Cc2ccccc2)NC(=O)N[C@H](CO)CCc2oc(C(C)=O)c(C(=O)OC)c2C(=O)OC)nn1`, for which the composite z-score in experiment [1] came to 1.42; in experiment [2], 0.533; in experiment [3] it was 0.192; in [4], 0.729; in [5], 1.02; in [6], 0.86. For the same compound, the composite z-score in [8] was found to be 1.17; in [9], 0.235; in experiment [11], 0.173; in [16], 0.304; in experiment [17], 0.108; in experiment [18], 0.658. For the same compound, the results for the composite z-score in [19] and in experiment [20] were 0.268 and 1.93, respectively. Also, the z-score was 0.642 in [7]; -0.373 (inactive) in experiment [10]; -0.102 (inactive) in experiment [12]; 0.201 (inactive) in [13]; 1.5 (inactive) in experiment [14]; -0.981 (inactive) in experiment [15].
Regarding `COCCOC(=O)N1C(=O)[C@@]2(c3cc(C#CC4=CCCCC4)ccc31)[C@H](c1ccc(OCCO)cc1)N1[C@H](c3ccccc3)[C@H](c3ccccc3)OC(=O)[C@H]1[C@@H]2C(=O)N1CCN(c2ncccn2)CC1`, the composite z-score stood at 0.433 in [1]; 1.15 in [2]; 0.067 in [3]; 0.574 in [4]; 1.29 in [5]; 0.692 in experiment [6]. For the same compound, the composite z-score in experiment [8] stood at 0.853; in experiment [9], 0.5; in [11], 0.323; in [16], 0.0363; in experiment [17], 0.0649; in [18] it was 0.767. Also, the composite z-score in [19] worked out at 0.501; in experiment [20] it was 0.772. The z-score in experiment [7] is -1.27; in [10], -2.01 (inactive); in [12], -1.24 (inactive); in experiment [13], 1.04 (inactive); in experiment [14] it was 0.212 (inactive); in experiment [15] it was -0.674 (inactive).
